Assay results as given in the supplement of paper PMC10981050.
Where “and” joins values, the source holds several entries; their conditions need not be identical. Equal values may be shown once. Where a name gives a salt, the structure may show the parent alone.

Experiments:
Test in all cases: cell viability relative to vehicle control; higher = less cytotoxic
Settings in all cases: 10 µM
[1] = test system: K562
In short: (§1)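 Screening covered the Selleck bioactive, kinase and epigenetic probe libraries, less identity-inconsistent compounds, on CRISPR-edited mutant clones and isogenic wild-type clones of four leukaemia lines. Cells, at 2000 per well in 50 µL medium, received a single 10 µM acoustically dispensed dose. After 48 h the supernatant was removed and CellTiter-Glo luminescence was read. Viability was analysed in Genedata Screener as percent of the on-plate vehicle control.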

[2] = test system: MARIMO
In short: as §1

[3] = test system: MOLM14
In short: as §1

[4] = test system: OCI-AML2
In short: as §1

Row | Compound | cell viability ([1]; SRSF2 genotype: SRSF2 P95H/wt) | cell viability ([1]; SRSF2 genotype: SRSF2 wt/wt) [%] | cell viability ([2]; SRSF2 genotype: SRSF2 P95H/wt) [%] | cell viability ([2]; SRSF2 genotype: SRSF2 wt/wt) [%] | cell viability ([3]; SRSF2 genotype: SRSF2 P95H/wt) [%] | cell viability ([3]; SRSF2 genotype: SRSF2 wt/wt) [%] | cell viability ([4]; SRSF2 genotype: P95H/wt) [%] | cell viability ([4]; SRSF2 genotype: wt/wt) [%]
1 | NC(=O)c1ccc[n+]([O-])c1 [Nicotinamide N-oxide] | 110% | 111 | 107 | 109 | 98.7 | 105 | 112 | 101
2 | CC(=O)/N=c1/sc(S(N)(=O)=O)nn1C [Methazolamide] | 109% and 102% | 95.2 | 106 | 111 | 98.5 | 102 | 100 | 105
3 | COc1cc2nc(N3CCCN(C)CC3)nc(NC3CCN(Cc4ccccc4)CC3)c2cc1OC | 6.31% and 1.97% | 3.98 | 0.75 | 0.69 | 0.24 | 0.26 | 0.23 | 0.28
4 | COc1ccc(NS(=O)(=O)c2sc3ccc(Cl)cc3c2C)cc1N1CCNCC1 | 99.5% and 98.2% | 104 | 100 | 99.2 | 96.4 | 106 | 87.9 | 78
5 | O=C(Nc1cccc(C2=NCCN2)c1)Nc1cccc(C2=NCCN2)c1 [Imidocarb dipropionate] | 98.4% and 92.2% | 95.3 | 91.5 | 103 | 80.2 | 87.7 | 88.6 | 89.4
6 | CC(NC(=O)C(O)c1cc(F)cc(F)c1)C(=O)NC1C(=O)N(C)c2ccccc2-c2ccccc21 (stereo not drawn) | 99.5% and 96.4% | 99.2 | 96.1 | 97.8 | 102 | 105 | 98.7 | 96.8
7 | CN(C)CCSSCCNC(=O)C1CCN(C(=O)CSc2ccc(Cl)cc2)CC1 | 82% and 85.7% | 81.6 | 68 | 86.9 | 91.8 | 95.1 | 89.8 | 79.5
8 | Cc1cc(C(C)Nc2ccccc2)c2nc(N3CCOCC3)cc(=O)n2c1 (stereo not drawn) | 92.6% and 97.6% | 93.3 | 90.7 | 90.4 | 70.9 | 69 | 73.4 | 76.6
9 | O=C(O)COc1ccc(Br)cc1C=C1SC(=S)N(Cc2cccnc2)C1=O [Skp2 inhibitor C1 (SKPin C1)] | 34.9% and 35.5% | 35.5 | 18.9 | 18.6 | 5.39 | 2.44 | 3.65 | 9.12
10 | CN1c2cc(O)c(N=NC(N)=O)cc2CC1S(=O)(=O)O (stereo not drawn) [Carbazochrome sodium sulfonate] | 99.4% and 97% | 95.2 | 92.7 | 98.7 | 97 | 99.3 | 99.1 | 106
11 | C=CC(=O)N1CCC[C@@H](n2nc(-c3ccc(Oc4ccccc4)cc3)c3c(N)ncnc32)C1 | 35.9% and 57.5% | 42.9 | 70.9 | 89.1 | 16.5 | 17.8 | 44.3 | 53.1
12 | Cn1cc(-c2ccncc2)c(-c2ccc(OCc3ccc4ccccc4n3)cc2)n1 | 79.8% and 91.7% | 91.2 | 93 | 90.4 | 65 | 71.4 | 71.5 | 68
13 | Nc1nc(Nc2ccc(S(N)(=O)=O)cc2)nn1C(=O)c1c(F)cccc1F | 41.2% and 43.9% | 31.2 | 10.8 | 7.19 | 3.09 | 0.41 | 2.63 | 12
14 | CCOc1ccccc1OC(c1ccccc1)C1CNCCO1 (stereo not drawn) [Reboxetine mesylate] | 94.5% and 93.4% | 90.7 | 81.9 | 91.7 | 92.2 | 95.8 | 70.1 | 97.4
15 | CN(C)C(=O)CCSC(SCCC(=O)O)c1cccc(/C=C/c2ccc3ccc(Cl)cc3n2)c1 (stereo not drawn) | 102% and 103% | 98.5 | 110 | 111 | 108 | 107 | 101 | 103
16 | Cc1ncc(NC(=O)c2cccc(C(F)(F)F)c2)cc1-c1cnc(OC2CCOCC2)c(N2CCOCC2)c1 | 61.6% and 73.4% | 71.2 | 41.2 | 40.3 | 48.2 | 40.7 | 30.6 | 39
17 | O=C(Nc1cccc(C(F)(F)F)c1)c1cccc2cc(Oc3cc(CO)ncn3)ccc12 | 80.8% and 91.3% | 87.8 | 101 | 121 | 86.9 | 98.6 | 90.7 | 96.3
18 | Nc1ncnc2c1c(-c1cccc(OCc3ccccc3)c1)cn2C1CC(CN2CCCC2)C1 (stereo not drawn) | 85.5% and 90.3% | 88.4 | 47.1 | 40.6 | 39.4 | 55.1 | 35.1 | 41.8
19 | Cc1ccc(C(C)C)cc1 [p-Cymene] | 111% and 96.9% | 113 | 95.9 | 99.5 | 100 | 106 | 117 | 119
20 | CNC(CC(=O)O)C(=O)O [NMDA (N-Methyl-D-aspartic acid)] | 102% and 94.2% | 99.7 | 101 | 99.5 | 100 | 99 | 94.4 | 107
21 | CC(C)=CCC[C@](C)(O[C@@H]1O[C@H](CO[C@@H]2OC[C@@H](O)[C@H](O)[C@H]2O)[C@@H](O)[C@H](O)[C@H]1O)[C@H]1CC[C@]2(C)[C@@H]1[C@H](O)C[C@@H]1[C@@]3(C)CC[C@H](O[C@@H]4O[C@H](CO)[C@@H](O)[C@H](O)[C@H]4O[C@@H]4O[C@H](CO)[C@@H](O)[C@H](O)[C@H]4O)C(C)(C)[C@@H]3CC[C@]12C [Ginsenoside Rb3] | 101% and 96.7% | 108 | 103 | 103 | 109 | 102 | 101 | 101
